In PubChem BioAssay (NCI):
“And” between values parts separate entries of the source, which are not always exact repeats. Identical values can stand only once. The panel holds about 79,000 compounds, 15% with a hit somewhere; the sample as a whole holds those more often. More than one record can exist for a structure, and the calls need not agree. The source made the active and inactive calls. Rule as the data show it: active = growth inhibition above about 70%; inactive = the rest.

Assays:
[1] = NCI Yeast Anticancer Drug Screen. Data for the rad50 strain (AID 155);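 also: 0% = growth of vehicle-only cultures of the same strain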; settings: S. cerevisiae rad50 strain growth inhibition, stronger effect = higher value
In short: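 Compounds were tested on a yeast strain with an engineered DNA damage repair alteration; the reported value is growth inhibition normalised to vehicle treatment.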

[2] = NCI Yeast Anticancer Drug Screen. Data for the mec2-1 strain (AID 157); settings: S. cerevisiae mec2-1 strain, stronger effect = higher value
In short: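 Compounds were applied to mec2-1 yeast cells. Their growth was then compared with that of vehicle-treated cultures to give growth inhibition.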

[3] = NCI Yeast Anticancer Drug Screen. Data for the sgs1 mgt1 strain (AID 161);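 also: 0% = growth of cultures given vehicle only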; settings: S. cerevisiae sgs1 mgt1 strain, stronger effect = higher value
In short: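 Percent growth inhibition was derived by comparing compound-exposed mutant yeast with vehicle-exposed cultures. The strain carries alterations in DNA damage repair.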

[4] = NCI Yeast Anticancer Drug Screen. Data for the cln2 rad14 strain (AID 165);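 also: 0% = growth equal to vehicle treated cultures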; settings: S. cerevisiae cln2 rad14 strain, stronger effect = higher value
In short: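 Strain: cln2 rad14 yeast, altered in cell cycle control and DNA damage repair. Read-out: growth inhibition vs vehicle.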

[5] = NCI Yeast Anticancer Drug Screen. Data for the bub3 strain (AID 167); settings: S. cerevisiae bub3 mutant strain, stronger effect = higher value
In short: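 Growth of a checkpoint-deficient yeast mutant is measured after compound exposure. Values represent inhibition relative to vehicle.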

[6] = NCI Yeast Anticancer Drug Screen. Data for the mlh1 rad18 strain (AID 175); settings: S. cerevisiae mlh1 rad18 strain growth inhibition, stronger effect = higher value
In short: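 A repair-deficient yeast strain is exposed to test compound, and growth is scored relative to vehicle-treated controls.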

[7] = at 5.0 µM (retest, dose inferred, filed as 0.5)
[8] = at 50.0 µM (retest, dose inferred, filed as 5.0)

Measured: growth inhibition

O=[N+]([O-])c1ccc(SSc2ccc([N+](=O)[O-])cc2)cc1
inactive: [4]; [7] 27% and 65%
58% (inactive) and 98% (active): [5]; [7]
98.3% (active) and 69.6% (inactive): [6]; at 50.0 µM
98.2% (active) and 65.7% (inactive): [1]; at 50.0 µM
98.9% (active) and 38.1% (inactive): [2]; at 50.0 µM
98.5% (active) and 49.2% (inactive): [5]; at 50.0 µM
93.7% (active) and -34.6% (inactive): [4]; at 50.0 µM
active: [1]; [8] 98% | [2]; [7] 70% and 99% | [2]; [8] 99% | [3]; [7] 91% and 87% | [3]; [8] 99% and 98% | [4]; [8] 97% | [5]; [8] 99% | [6]; [7] 70% and 87% | [6]; [8] 98%
99% (active) and 68.8% (inactive): [3]; at 50.0 µM
35% (inactive) and 88% (active): [1]; [7]

Oc1c(Cl)c(Cl)c(Cl)c2ccccc12
inactive: [3]; [7] 38% | [3]; [8] 34% | [4]; [7] 39% | [4]; at 50.0 µM 53.4%
active: [1]; [7] 84% | [1]; [8] 95% | [1]; at 50.0 µM 95.5% | [2]; [7] 79% | [2]; [8] 98% | [2]; at 50.0 µM 96.8% | [3]; at 50.0 µM 95.9% | [4]; [8] 94% | [5]; [7] 92% | [5]; [8] 93% | [5]; at 50.0 µM 91.2% | [6]; [7] 87% | [6]; [8] 98% | [6]; at 50.0 µM 96.7%

O=P(C(=S)NC1CC2C=CC1C2)(c1ccccc1)c1ccccc1 (stereo not given)
active: [1]; [8] 93% | [2]; [8] 94% | [3]; [8] 90% | [4]; [8] 85% | [4]; at 50.0 µM 73.4% | [5]; [8] 92% | [6]; [8] 90% | [6]; at 50.0 µM 86.7%
inactive: [1]; [7] 27% | [1]; at 50.0 µM 48% | [2]; [7] 7% | [2]; at 50.0 µM 51.1% | [3]; [7] 2% | [3]; at 50.0 µM 26.4% | [4]; [7] 12% | [5]; [7] -3% | [5]; at 50.0 µM 34.1% | [6]; [7] -31%

COc1cc(C2C(C#N)=C(C)Nc3nc(N)nc(N)c32)cc(OC)c1OC (stereo not given)
active: [4]; at 50.0 µM 81.4%
inactive: [1]; [7] -6% | [1]; [8] 19% | [1]; at 50.0 µM 24.6% | [2]; [7] -7% | [2]; [8] 13% | [2]; at 50.0 µM 3.75% | [3]; [7] -8% | [3]; [8] 10% | [3]; at 50.0 µM 19.1% | [4]; [7] -6% | [4]; [8] 9% | [5]; [7] 0% | [5]; [8] 65% | [5]; at 50.0 µM 1.2% | [6]; [7] -1% | [6]; [8] 21% | [6]; at 50.0 µM 8.95%

O=C(OCC(OC(=O)c1ccccc1)C(OC(=O)c1ccccc1)C(OC(=O)c1ccccc1)C(OC(=O)c1ccccc1)c1nn[nH]n1)c1ccccc1 (stereo not given)
active: [1]; [8] 72% and 81% | [1]; at 50.0 µM 93.1% and 90.7% | [2]; [8] 72% and 77% | [2]; at 50.0 µM 87.5% and 89% | [3]; [8] 72% and 75% | [3]; at 50.0 µM 93.3% and 91.6% | [4]; [8] 75% and 82% | [4]; at 50.0 µM 90.2% and 90.3% | [5]; [8] 88% and 74% | [5]; at 50.0 µM 78.6% and 82.8% | [6]; [8] 74% and 81% | [6]; at 50.0 µM 89.2% and 90%
75% (active) and 16% (inactive): [5]; [7]
inactive: [1]; [7] 61% and 23% | [2]; [7] 52% and 41% | [3]; [7] 54% and 18% | [4]; [7] 54% and 40% | [6]; [7] 60% and 26%

CC(C)CCCC(C)C1CCC2C3CC=C4CC([n+]5cccc6ccccc65)CCC4(C)C3CCC12C (stereo not given)
inactive: [2]; [7] 11% | [3]; [7] 60% | [3]; [8] 50% | [4]; [7] 39% | [4]; at 50.0 µM 68%
active: [1]; [7] 78% | [1]; [8] 90% | [1]; at 50.0 µM 93.3% | [2]; [8] 92% | [2]; at 50.0 µM 95.4% | [3]; at 50.0 µM 94.8% | [4]; [8] 91% | [5]; [7] 74% | [5]; [8] 89% | [5]; at 50.0 µM 92.2% | [6]; [7] 74% | [6]; [8] 89% | [6]; at 50.0 µM 95.2%

CCCCCCCCCCCCc1ccc(S(=O)(=O)O)cc1.[Cu+2]
inactive: [1]; [7] -6% | [2]; [7] 14% | [2]; at 50.0 µM 64.9% | [3]; [7] 6% | [3]; at 50.0 µM 41.2% | [4]; [7] 2% | [4]; at 50.0 µM 17.3% | [5]; [7] -9% | [5]; at 50.0 µM 43.8% | [6]; [7] 15% | [6]; at 50.0 µM 66%
active: [1]; [8] 88% | [1]; at 50.0 µM 90.3% | [2]; [8] 70% | [3]; [8] 97% | [4]; [8] 81% | [5]; [8] 82% | [6]; [8] 93%

CC1=CC(C)(C)Nc2ccc(CSc3ccccc3)cc21
inactive: [1]; [7] 7% | [1]; [8] 25% | [1]; at 50.0 µM 8.1% and 36.4% | [2]; [7] -8% | [2]; [8] -17% | [2]; at 50.0 µM 11.9% and 5.5% | [3]; [7] -1% | [3]; [8] 10% | [3]; at 50.0 µM 12.4% and 13.9% | [4]; [7] -13% | [4]; [8] 6% | [4]; at 50.0 µM -1.1% and 19.8% | [5]; [7] -11% | [5]; [8] 6% | [5]; at 50.0 µM 29.3% and 60.9% | [6]; [7] 23% | [6]; [8] 16% | [6]; at 50.0 µM 37.4% and 15.6%

COC(=O)C1=COC(C)C2C[n+]3ccc4c([nH]c5ccccc54)c3CC12 (stereo not given)
inactive: [1]; [7] 23% | [1]; [8] 25% | [1]; at 50.0 µM -11.6% and 6.35% | [2]; [7] 22% | [2]; [8] 25% | [2]; at 50.0 µM -34% and 31.9% | [3]; [7] 17% | [3]; [8] 38% | [3]; at 50.0 µM -11.2% and 17.6% | [4]; [7] 21% | [4]; [8] 30% | [4]; at 50.0 µM -8.3% and -15.8% | [5]; [7] 22% | [5]; [8] 35% | [5]; at 50.0 µM -31.1% and 38.2% | [6]; [7] 23% | [6]; [8] 39% | [6]; at 50.0 µM -18.1% and 43.3%

COc1ccc(/C=C/C(=O)CCN2CCN(CCC(=O)/C=C/c3ccc(OC)cc3)CC2)cc1
inactive: [1]; [7] 16% | [2]; [7] -15% | [3]; [7] -4% | [4]; [7] -20% | [4]; at 50.0 µM 29.9% | [5]; [7] -59% | [6]; [7] -5%
active: [1]; [8] 99% | [1]; at 50.0 µM 81.7% | [2]; [8] 99% | [2]; at 50.0 µM 90.7% | [3]; [8] 99% | [3]; at 50.0 µM 90.2% | [4]; [8] 99% | [5]; [8] 99% | [5]; at 50.0 µM 87% | [6]; [8] 98% | [6]; at 50.0 µM 91.5%

Cc1ccc(CC(=O)c2c(C)[nH]c3ccccc23)cc1C
inactive: [1]; [7] 10% | [1]; [8] 11% | [2]; [7] 7% | [2]; [8] 24% | [3]; [7] 11% | [3]; [8] 11% | [4]; [7] 40% | [4]; [8] 44% | [5]; [7] 0% | [5]; [8] 4% | [6]; [7] 20% | [6]; [8] 8%
active: [1]; at 50.0 µM 95.7% | [2]; at 50.0 µM 96.2% | [3]; at 50.0 µM 98.5% | [4]; at 50.0 µM 93.5% | [5]; at 50.0 µM 92.5% | [6]; at 50.0 µM 97%

CN(C)CCNC(=O)Cc1cc(O)c2c(c1O)C(=O)c1ccccc1C2=O
active: [1]; at 50.0 µM 75.3% | [3]; at 50.0 µM 81.3% | [6]; at 50.0 µM 82.1%
inactive: [1]; [7] 6% | [1]; [8] 42% | [2]; [7] 6% | [2]; [8] 16% | [2]; at 50.0 µM 23% | [3]; [7] 4% | [3]; [8] 28% | [4]; [7] -7% | [4]; [8] 12% | [4]; at 50.0 µM 54.7% | [5]; [7] 0% | [5]; [8] 16% | [5]; at 50.0 µM 16% | [6]; [7] 4% | [6]; [8] 10%

COC(=O)C(CC(C)=O)CS(=O)(=O)CC(=O)C(=O)Nc1cccc([N+](=O)[O-])c1 (stereo not given)
inactive: [1]; [7] 4% | [2]; [7] 3% | [3]; [7] 7% | [4]; [7] 3% | [5]; [7] 5% | [6]; [7] -2%
active: [1]; [8] 98% | [1]; at 50.0 µM 99.5% | [2]; [8] 99% | [2]; at 50.0 µM 99.5% | [3]; [8] 99% | [3]; at 50.0 µM 99.2% | [4]; [8] 98% | [4]; at 50.0 µM 98.2% | [5]; [8] 98% | [5]; at 50.0 µM 99.2% | [6]; [8] 98% | [6]; at 50.0 µM 99.2%

C#CC(C)(C)OC(=O)Nc1ccccc1
8.4% (inactive) and 86.7% (active): [6]; at 50.0 µM
inactive: [1]; [7] 5% | [2]; [7] -14% | [2]; [8] 62% | [2]; at 50.0 µM 9.3% and 43.6% | [3]; [7] -2% | [4]; [7] 0% | [4]; [8] 14% | [4]; at 50.0 µM -53% and 2.95% | [5]; [7] -6% | [5]; at 50.0 µM -7.8% and 59.4% | [6]; [7] -3%
12.6% (inactive) and 89.2% (active): [1]; at 50.0 µM
-10.1% (inactive) and 84% (active): [3]; at 50.0 µM
active: [1]; [8] 86% | [3]; [8] 80% | [5]; [8] 79% | [6]; [8] 80%

O=C1C=CC(=O)C(C2OC(=O)C(Br)=C2Br)=C1 (stereo not given)
inactive: [1]; [7] -14% | [1]; [8] 18% | [1]; at 50.0 µM 6.95% | [2]; [7] -21% | [2]; [8] -17% | [2]; at 50.0 µM 5.5% | [3]; [7] -18% | [3]; [8] -1% | [3]; at 50.0 µM -3.45% | [4]; [7] -10% | [4]; [8] -10% | [4]; at 50.0 µM -17.7% | [5]; [7] -9% | [5]; [8] 7% | [5]; at 50.0 µM 13.6% | [6]; [7] -25% | [6]; [8] 46% | [6]; at 50.0 µM 12.4%
